Test [1] is described as follows: NCI Yeast Anticancer Drug Screen. Data for the rad50 strain (AID 155).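 Also: 0% = growth of vehicle-only cultures of the same strain.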 The note with it: S. cerevisiae rad50 strain growth inhibition; at 50.0 µM; stronger effect = higher value. An outline of the steps: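 Yeast carrying a defined DNA repair defect were exposed to test compounds, and growth was compared with vehicle-treated controls to give percent inhibition.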
Test [2] is described as follows: NCI Yeast Anticancer Drug Screen. Data for the mec2-1 strain (AID 157). Conditions: S. cerevisiae mec2-1 strain, at 50.0 µM, stronger effect = higher value. An outline of the steps:
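Yeast mec2-1 mutant treated with compound. Readout: growth inhibition vs vehicle controls.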

Test [3] can be described thus: NCI Yeast Anticancer Drug Screen. Data for the sgs1 mgt1 strain (AID 161).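 Also: 0% = growth of cultures given vehicle only.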 Conditions: S. cerevisiae sgs1 mgt1 strain, at 50.0 µM, stronger effect = higher value. The procedure, abridged: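 Genetically altered yeast, compound exposure, growth inhibition relative to vehicle.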
Test [4] is described as follows: NCI Yeast Anticancer Drug Screen. Data for the cln2 rad14 strain (AID 165).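 Also: 0% = growth equal to vehicle treated cultures.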 Conditions: S. cerevisiae cln2 rad14 strain, at 50.0 µM, stronger effect = higher value. An outline of the steps:
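cln2 rad14 yeast strain; compound exposure; growth inhibition read vs vehicle controls.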

The nature of test [5]: NCI Yeast Anticancer Drug Screen. Data for the bub3 strain (AID 167). Conditions: S. cerevisiae bub3 mutant strain, at 50.0 µM, stronger effect = higher value. An outline of the steps:
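Compounds were applied to a genetically altered yeast strain carrying a cell-cycle control defect. Growth inhibition was scored against vehicle-treated controls.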

A short description of test [6]: NCI Yeast Anticancer Drug Screen. Data for the mlh1 rad18 strain (AID 175). Conditions: S. cerevisiae mlh1 rad18 strain growth inhibition; at 50.0 µM; stronger effect = higher value. The procedure, abridged:
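Yeast w/ defined DNA-repair lesions; compound exposure; growth vs vehicle controls → % inhibition.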

Each structure is given as a SMILES string. The panel holds about 79,000 compounds, 15% with a hit somewhere; the sample as a whole holds those more often. Values without a mark were called inactive. Activity calls are given as the source filed them. Rule as the data show it: active = growth inhibition above about 70%; inactive = the rest.

The record followed here is PubChem BioAssay (NCI).

In the case of `O=[N+]([O-])c1ccc(C2=NCC=CCO2)cc1`, the growth inhibition in test [1] was 18%; in test [2], 16.2%; in test [3], 7.55%; in test [4], -6.55%; in test [5], 4.5%; in test [6] it was 12.8%.

As for `CCOC(=O)c1cc2cc(C)cc(C(=O)c3ccc([N+](=O)[O-])cc3)c2[nH]1`, the growth inhibition in test [1] was 15.1%; in test [2], 25.4%; in test [3], 30.6%; in test [4] it was 4.15%; in test [5], -0.55%; in test [6], -16.3%.

As for `COC(=O)c1ccc(C(=O)OC)c2nc3cc(Cl)ccc3nc12`, the growth inhibition in test [1] was -7.05%; in test [2], -10.2%; in test [3], -35.5%; in test [4], -29.2%; in test [5], -10.6%; in test [6], -40.1%.

In the case of `COc1ccc(/C=C/C(=N\NC(=O)c2ccccc2)c2sc(Nc3ccc([N+](=O)[O-])cc3)nc2C)cc1OC`, the growth inhibition in test [1] was -13.3%; in test [2], 2.5%; in test [3] it was 11.1%; in test [4], 22.8%; in test [5], 30.8%; in test [6], -9.85%.

`CCOC(=O)c1cnc(SC)nc1N`: the growth inhibition was 9.25% in test [1]; -8.1% in test [2]; -7.9% in test [3]; -2.1% in test [4]; 8.95% in test [5]; -3.5% in test [6].

`CCCCCCCCCCCCN=Cc1cc(Cc2ccc(O)c(C=NCCCCCCCCCCCC)c2)ccc1O`: the growth inhibition in test [1] is 85.7% (active); in test [2], 80.4% (active); in test [3], 91.3% (active); in test [4] it was 84.2% (active); in test [5], 83.7% (active); in test [6], 96% (active).

`Fc1cccc(-c2nnc(-c3cccc4ccccc34)o2)c1`: the growth inhibition in test [1] is -8.65%; in test [2], -1.8%; in test [3], -0.5%; in test [4], -49.8%; in test [5], 1.45%; in test [6] it was -5.1%.

On to `COC(=O)CCSSCCC(=O)OC`, for which the growth inhibition was 2.15% in test [1]; -13.1% in test [2]; -1.6% in test [3]; -6.15% in test [4]; -21.4% in test [5]; 24.9% in test [6].

On to `O=C(O)C(CCl)(CCl)CCl`, for which the growth inhibition in test [1] was 19.4%; in test [2] it was 1.3%; in test [3], 1.05%; in test [4], 17.6%; in test [5], 13.8%; in test [6], 15.2%.

On to `O=C1CSC2=NC3=C(CSC/C3=C\c3ccccc3)C(c3ccccc3)N12` (stereo unspecified), for which the growth inhibition was 14.4% in test [1]; 11.5% in test [2]; 21.2% in test [3]; 35.8% in test [4]; 21% in test [5]; -25.6% in test [6].

On to `CC(=O)NNC(=O)c1ccc(Br)cc1`, for which the growth inhibition in test [1] was 1.3%; in test [2] it was -16.4%; in test [3] it was 0.5%; in test [4], -3.2%; in test [5] it was 21.6%; in test [6], -1.05%.

As for `COc1ccc(OC(=O)Nc2ccc(OC)cc2Cl)cc1`, the growth inhibition in test [1] is 3%; in test [2], 5.75%; in test [3], 7.05%; in test [4] it was 12.6%; in test [5], 24.7%; in test [6] it was 7.7%.

With `CCCCCn1c(=O)c2c(=O)[nH][nH]c2c2ccccc21`, the growth inhibition in test [1] is -16.3%; in test [2] it was -7.9%; in test [3], -9.55%; in test [4], -69.6%; in test [5], -1.3%; in test [6], -22.5%.

On to `CCCCc1c2c([n+]([O-])c3c1CCCC3)CCCC2`, for which the growth inhibition in test [1] was 29.4%; in test [2], 30.3%; in test [3] it was 54.1%; in test [4] it was -11.2%; in test [5] it was 17.2%; in test [6], 20.1%.

`Cc1nc2ccccc2n1C(=O)c1c(F)c(F)c(F)c(F)c1F`: the growth inhibition is -35.9% in test [1]; -17.6% in test [2]; -28.6% in test [3]; -18.7% in test [4]; -9.8% in test [5]; -18.9% in test [6].

In the case of `Cn1c(=O)c2ncn(CC(O)COc3ccccc3)c2n(C)c1=O` (stereo unspecified), the growth inhibition was 2.15% in test [1]; 3.1% in test [2]; 11.8% in test [3]; -2.8% in test [4]; 25.9% in test [5]; 16.3% in test [6].

As for `NC(CS)=NCCc1nc2ccccc2[nH]1`, the growth inhibition in test [1] is 12.6%; in test [2], 9.95%; in test [3], -0.2%; in test [4] it was -2.85%; in test [5], 7.6%; in test [6], 4.3%.

On to `O=C(NC(=O)C1(C(=O)O)CCCC1)Nc1ccccc1`, for which the growth inhibition is 7.95% in test [1]; -7.05% in test [2]; 6.4% in test [3]; -39.1% in test [4]; 27.4% in test [5]; -9.15% in test [6].

Consider `c1cc(Sc2nc(Sc3ccncc3)nc(Sc3ccncc3)n2)ccn1`, for which the growth inhibition in test [1] is 5.15%; in test [2], 8.6%; in test [3], 14.8%; in test [4] it was 39.2%; in test [5], -9.7%; in test [6], -7.25%.

Regarding `CC(=O)n1nc(Cl)c2cccnc2c1=O`, the growth inhibition is 11.8% in test [1]; -1.1% in test [2]; 4.3% in test [3]; 1.55% in test [4]; -0.4% in test [5]; 8.85% in test [6].

Consider `COc1cc(C(C#N)NNC(=O)c2ccccc2O)ccc1O` (stereo unspecified), for which the growth inhibition in test [1] was 34.4%; in test [2] it was 42.8%; in test [3], 44.7%; in test [4] it was 17.6%; in test [5], 66.2%; in test [6], 38%.

Consider `NC(Cc1ccc(CP(=O)(O)O)cc1)C(=O)O` (stereo unspecified), for which the growth inhibition is -44.8% in test [1]; -61.3% in test [2]; -55.1% in test [3]; -20% in test [4]; -27.5% in test [5]; -70.3% in test [6].

`CCC(=O)n1ncc2ccc([N+](=O)[O-])cc21`: the growth inhibition is 3.45% in test [1]; 5.15% in test [2]; -2.8% in test [3]; -105% in test [4]; -4.45% in test [5]; -7.5% in test [6].

Regarding `Cc1ccccc1C(=O)Oc1ccccc1Cl`, the growth inhibition was 12% in test [1]; 17.7% in test [2]; -6.2% in test [3]; 4.25% in test [4]; 13.2% in test [5]; 11.3% in test [6].

Take `O=NN(CCOS(=O)(=O)c1ccc(Br)cc1)C(=O)NC1CCCCC1`: the growth inhibition is 32% in test [1]; 9.25% in test [2]; 18.6% in test [3]; 28.6% in test [4]; -1.95% in test [5]; 25.2% in test [6].

Consider `CC(=O)NCc1cc2c3c(c1)CCCN3CCC2`, for which the growth inhibition in test [1] is 6%; in test [2] it was -7.15%; in test [3], 4.15%; in test [4] it was -32.5%; in test [5], 0.1%; in test [6], -4.8%.

Turning to `CCCCNc1nc(NC2OCC(OC(C)=O)C(OC(C)=O)C2OC(C)=O)c(N=O)c(=O)n1C` (stereo unspecified), the growth inhibition in test [1] was -4%; in test [2], -21.4%; in test [3] it was -4.3%; in test [4] it was -28.4%; in test [5], -12.5%; in test [6], -2.9%.

Consider `CCN1CCCC(Nc2nc(Nc3cc(Cl)cc(Cl)c3)nc3ccc(Cl)cc23)C1` (stereo unspecified), for which the growth inhibition in test [1] is 97.3% (active); in test [2] it was 97.1% (active); in test [3] it was 97.5% (active); in test [4] it was 95.5% (active); in test [5] it was 96.8% (active); in test [6], 95.8% (active).

Regarding `NC(=O)NC(=O)c1ccccc1`, the growth inhibition is -10.4% in test [1]; -15.2% in test [2]; -10.2% in test [3]; -9.25% in test [4]; 3.55% in test [5]; -7.55% in test [6].

As for `O=C(NO)c1ccc(Cl)cc1Cl`, the growth inhibition in test [1] is 57.9%; in test [2] it was -0.8%; in test [3], 37.7%; in test [4], -11.9%; in test [5] it was 18.6%; in test [6], 43.7%.

`COC(=O)C(C)Oc1ccccc1` (stereo unspecified): the growth inhibition in test [1] was 2.35%; in test [2], -28.2%; in test [3], -9.4%; in test [4], -4.8%; in test [5] it was -10%; in test [6], -18.5%.

For `COc1cc(/C=C2/C(=O)N=C(NC(C)=O)N2C)ccc1OC(C)=O`, the growth inhibition in test [1] was -35.9%; in test [2] it was -2.55%; in test [3] it was -14.7%; in test [4] it was 6.35%; in test [5], 5.55%; in test [6], -37.1%.

Turning to `CC1C(c2ccccc2O)c2cc3c(cc2OC1N1CCCC1)OCO3` (stereo unspecified), the growth inhibition was 45.9% in test [1]; 38.8% in test [2]; 58.5% in test [3]; 59.6% in test [4]; 47.4% in test [5]; 58.3% in test [6].

For the compound `BrCCCC1CCCCC1`, the growth inhibition was -23.6% in test [1]; -41.7% in test [2]; -13.2% in test [3]; 2.1% in test [4]; -14.6% in test [5]; -14.7% in test [6].

`Cn1c(=O)c2[nH]c(CCNC(=O)c3ccccc3)nc2n(C)c1=O`: the growth inhibition is 2.05% in test [1]; -9.75% in test [2]; -30.2% in test [3]; -38.5% in test [4]; -40.8% in test [5]; -9.95% in test [6].

Regarding `CCCC/C=C/C1C=CC(CCCCCCCC(=O)OCC)C(C(=O)OCC)C1` (stereo unspecified) (tested in a mixture with another compound), the growth inhibition in test [1] is 21%; in test [2], 8.75%; in test [3], 20%; in test [4] it was 17.4%; in test [5] it was 2.2%; in test [6], -13.4%.

For `CC1C(C)C1(c1ccccc1)C(C)(C)O` (stereo unspecified), the growth inhibition in test [1] was 8.55%; in test [2], 1.1%; in test [3], 1.3%; in test [4], 16.9%; in test [5], -24.1%; in test [6] it was -3.45%.

As for `Cn1c(=O)oc2cc(Br)ccc21`, the growth inhibition was -8.9% in test [1]; 0.7% in test [2]; -3.1% in test [3]; 18.9% in test [4]; 23% in test [5]; -67.8% in test [6].

`OC(c1ccccc1)(c1ccccc1)c1ccccc1C(O)(c1ccccc1)c1ccccc1`: the growth inhibition in test [1] was 12.2%; in test [2] it was 1%; in test [3], 4.6%; in test [4], 10.8%; in test [5], -4.65%; in test [6] it was 12.8%.

As to `CCCCCC(=O)C#Cc1ccccc1`, the growth inhibition in test [1] was 24.1%; in test [2], 11.1%; in test [3] it was 11.7%; in test [4] it was -7.25%; in test [5], -4.9%; in test [6], 20.4%.

As for `O=C(O)C/C(=C\c1ccccc1)C(=O)O`, the growth inhibition in test [1] was -3.15%; in test [2], -25.9%; in test [3] it was -17.4%; in test [4], 4%; in test [5], -24.2%; in test [6], -30.9%.
